# Source: PubChem BioAssay (EPA / NIEHS)
# Active and inactive are the calls of the source. How the source made its calls: active means hit-call score of the fitted dose curve at least 0.9, where 1 is the maximum; inactive means score below 0.9.
# Columns and labels:
# [1] = read-out: Vascular endothelial growth factor receptor 2 (Homo sapiens) (UniProt P35968); assay: BSK_4H_VEGFRII: BioMAP Diversity Plus: 4H Assay for Vascular endothelial growth factor receptor 2 (VEGFR2) Biomarker Activity (AID 2283031); settings: primary human endothelial cells (HUVEC); actives raise or lower the signal;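 on AC50: cell-surface VEGFR2 protein level quantified by ELISA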
# Outline: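 Primary human umbilical vein endothelial cells in the BioMAP 4H system were dosed with test chemical, and 24 h later VEGFRII was measured by ELISA. Activity was fitted bidirectionally against DMSO as negative control and baseline.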
# [2] = read-out: Human Leukocyte Antigen - DR isotype (HLADR), HLA-DRA (gene 3122); assay: BSK_BE3C_HLADR: BioMAP Diversity Plus: BE3C Assay for Human Leukocyte Antigen - DR isotype (HLADR) Biomarker Activity (AID 2283032); settings: primary human bronchial epithelial cells; actives raise or lower the signal
# Outline: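 Human primary bronchial epithelial cells in the BE3C system were exposed to chemicals for 24 h, after which HLA-DR levels were quantified by ELISA. Activity was fitted bidirectionally, gain or loss of signal, against DMSO as negative control and baseline.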
# [3] = read-out: Vascular cell adhesion molecule 1 (VCAM1), VCAM1 (gene 7412); assay: BSK_4H_VCAM1: BioMAP Diversity Plus: 4H Assay for Vascular cell adhesion molecule 1 (VCAM1) Biomarker Activity (AID 2283033); settings: primary human endothelial cells (HUVEC); actives raise or lower the signal;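 on outcome: cell-surface VCAM-1 protein measured by ELISA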
# Outline: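 Primary human umbilical vein endothelial cells were exposed to chemicals for 24 h, after which VCAM-1 was quantified by ELISA. Responses were fitted bidirectionally against DMSO as negative control and activity baseline.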
# [4] = read-out: Monokine induced gamma interferon (MIG), CXCL9 (gene 4283); assay: BSK_BE3C_MIG: BioMAP Diversity Plus: BE3C Assay for Monokine induced gamma interferon (MIG) Biomarker Activity (AID 2283035); settings: primary human bronchial epithelial cells; actives raise or lower the signal;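 on outcome: MIG protein measured by ELISA in BE3C cultures after 24 h of dosing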
# Outline: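 Primary human bronchial epithelial cells treated for 24 h; MIG levels measured by ELISA, fitted bidirectionally versus DMSO. Parallel SRB total-protein staining assessed cytotoxicity.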
# [5] = read-out: Transforming growth factor beta 1 (TGFb1), TGFB1 (gene 7040); assay: BSK_BE3C_TGFb1: BioMAP Diversity Plus: BE3C Assay for Transforming growth factor beta 1 (TGFb1) Biomarker Activity (AID 2283036); settings: primary human bronchial epithelial cells; actives raise or lower the signal
# Outline: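 Human primary bronchial epithelial cells (BE3C system) were dosed with chemical and TGF-b1 levels measured by ELISA at 24 h. Activity was fitted bidirectionally relative to DMSO negative control as baseline.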
# [6] = read-out: Plasminogen activator inhibitor-1 (PAI1), SERPINE1 (gene 5054); assay: BSK_BE3C_PAI1: BioMAP Diversity Plus: BE3C Assay for Plasminogen activator inhibitor-1 (PAI1) Biomarker Activity (AID 2283037); settings: primary human bronchial epithelial cells; actives raise or lower the signal
# Outline: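 Human primary bronchial epithelial cells were exposed to chemical for 24 h, then PAI-1 was quantified by ELISA. Activity was fitted bidirectionally relative to the DMSO negative control baseline.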
# [7] = read-out: urokinase plasminogen activator (uPA), PLAU (gene 5328); assay: BSK_BE3C_uPA: BioMAP Diversity Plus: BE3C Assay for urokinase plasminogen activator (uPA) Biomarker Activity (AID 2283038); settings: primary human bronchial epithelial cells; actives raise or lower the signal;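 on outcome: uPA protein level quantified by ELISA in cell cultures; uPA read one day after compound addition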
# Outline: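 Human primary bronchial epithelial cells were exposed to chemical for 24 h, then uPA levels were measured by ELISA. Responses were fitted bidirectionally against DMSO as negative control and baseline. Parallel SRB staining of total protein gauged overt cytotoxicity.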
# [8] = read-out: Urokinase-type plasminogen activator receptor (uPAR), PLAUR (gene 5329); assay: BSK_BE3C_uPAR: BioMAP Diversity Plus: BE3C Assay for Urokinase-type plasminogen activator receptor (uPAR) Biomarker Activity (AID 2283039); settings: primary human bronchial epithelial cells; actives raise or lower the signal;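 on outcome: cells exposed to compound for one day before measurement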
# Outline: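 Primary human bronchial epithelial cells were dosed with chemical and harvested 24 h later; uPAR was quantified by ELISA. Activity was fitted bidirectionally against DMSO as negative control and baseline.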
# [9] = read-out: Interleukin-6 (IL6), IL6 (gene 3569); assay: BSK_CASM3C_IL6: BioMAP Diversity Plus: CASM3C Assay for Interleukin-6 (IL6) Biomarker Activity for (AID 2283040); settings: primary human coronary artery smooth muscle cells; actives raise or lower the signal
smiles,measurement,setting,value
O=S1OCC2C(CO1)C1(Cl)C(Cl)=C(Cl)C2(Cl)C1(Cl)Cl (centres undefined),AC50,[1],34.8 µM (active)
same,AC50,[2],26.6 µM (active)
same,AC50,[3],36.5 µM (active)
same,AC50,[4],34.4 µM (active)
same,AC50,[5],39.1 µM (active)
same,AC50,[6],28.8 µM (active)
same,AC50,[7],30.3 µM (active)
same,AC50,[8],30.7 µM (active)
same,outcome,[9],inactive
O=C(O)COc1ccc(Cl)cc1Cl,outcome,[1],inactive
same,outcome,[2],inactive
same,outcome,[3],inactive
same,outcome,[5],inactive
same,outcome,[6],inactive
same,outcome,[7],inactive
same,AC50,[8],0.152 µM (active)
same,outcome,[9],inactive
[2H]C1([2H])[n+]2ccccc2-c2cccc[n+]2C1([2H])[2H],outcome,[2],inactive
same,outcome,[3],inactive
same,outcome,[4],inactive
same,outcome,[5],inactive
same,outcome,[6],inactive
same,outcome,[7],inactive
same,AC50,[8],2.68 µM (active)
same,outcome,[9],inactive
COc1cc(OC)nc(NC(=O)NS(=O)(=O)c2cc(NC=O)ccc2C(=O)N(C)C)n1,outcome,[1],inactive
same,outcome,[2],inactive
same,outcome,[3],inactive
same,outcome,[5],inactive
same,outcome,[6],inactive
same,outcome,[7],inactive
same,outcome,[8],inactive
same,outcome,[9],inactive
CCC(C)(NC(=O)c1cc(Cl)c(C)c(Cl)c1)C(=O)CCl (centres undefined),AC50,[1],20 µM (active)
same,AC50,[2],13.6 µM (active)
same,AC50,[3],10.5 µM (active)
same,outcome,[5],inactive
same,AC50,[7],29.7 µM (active)
same,AC50,[8],31.5 µM (active)
same,outcome,[9],inactive
CC[C@H](C)[C@H]1O[C@]2(C=C[C@@H]1C)C[C@@H]1C[C@@H](C/C=C(\C)[C@@H](O[C@H]3C[C@H](OC)[C@@H](O[C@H]4C[C@H](OC)[C@@H](O)[C@H](C)O4)[C@H](C)O3)[C@@H](C)/C=C/C=C3\CO[C@@H]4[C@H](O)C(C)=C[C@@H](C(=O)O1)[C@]34O)O2 (tested in a mixture with another compound),AC50,[1],5.27 µM (active)
same,AC50,[2],5.87 µM (active)
same,AC50,[3],11.6 µM (active)
same,AC50,[5],20 µM (active)
same,AC50,[6],5.51 µM (active)
same,AC50,[7],5.41 µM (active)
same,AC50,[8],6.13 µM (active)
same,AC50,[9],13.9 µM (active)
CC(C)OC(=O)Nc1cccc(Cl)c1,outcome,[1],inactive
same,outcome,[2],inactive
same,outcome,[3],inactive
same,outcome,[5],inactive
same,outcome,[6],inactive
same,outcome,[7],inactive
same,outcome,[8],inactive
same,outcome,[9],inactive
CC(C)N(C(=O)COc1nnc(C(F)(F)F)s1)c1ccc(F)cc1,outcome,[1],inactive
same,outcome,[2],inactive
same,outcome,[3],inactive
same,outcome,[5],inactive
same,outcome,[6],inactive
same,outcome,[7],inactive
same,outcome,[8],inactive
same,outcome,[9],inactive
CCCN(CCOc1c(Cl)cc(Cl)cc1Cl)C(=O)n1ccnc1,outcome,[1],inactive
same,AC50,[2],29.3 µM (active)
same,outcome,[3],inactive
same,outcome,[5],inactive
same,AC50,[6],30.9 µM (active)
same,AC50,[7],32 µM (active)
same,outcome,[8],inactive
same,outcome,[9],inactive
COC(=O)c1ccccc1S(=O)(=O)NC(=O)N(C)c1nc(C)nc(OC)n1,outcome,[1],inactive
same,outcome,[2],inactive
same,outcome,[3],inactive
same,AC50,[5],0.148 µM (active)
same,outcome,[6],inactive
same,outcome,[7],inactive
same,outcome,[8],inactive
same,outcome,[9],inactive
O=C(O)CCCOc1ccc(Cl)cc1Cl,outcome,[1],inactive
same,outcome,[2],inactive
same,outcome,[3],inactive
same,outcome,[5],inactive
same,outcome,[6],inactive
same,outcome,[7],inactive
same,outcome,[8],inactive
same,outcome,[9],inactive
CNC(=O)CSP(=S)(OC)OC,outcome,[1],inactive
same,outcome,[2],inactive
same,outcome,[3],inactive
same,outcome,[5],inactive
same,outcome,[6],inactive
same,outcome,[7],inactive
same,outcome,[8],inactive
same,outcome,[9],inactive
N#CN,outcome,[1],inactive
same,outcome,[2],inactive
same,outcome,[3],inactive
same,AC50,[5],0.638 µM (active)
same,outcome,[6],inactive
same,outcome,[7],inactive
same,outcome,[8],inactive
same,outcome,[9],inactive
N#Cc1c(Cl)c(Cl)c(Cl)c(C#N)c1Cl,AC50,[1],1.44 µM (active)
same,AC50,[2],1.7 µM (active)
same,AC50,[3],1.16 µM (active)
same,AC50,[5],3.94 µM (active)
same,AC50,[6],2.5 µM (active)
same,AC50,[7],1.69 µM (active)
same,AC50,[8],3.98 µM (active)
same,AC50,[9],3.56 µM (active)
CCOCN(C(=O)CCl)c1c(C)cccc1CC,outcome,[1],inactive
same,AC50,[2],15.3 µM (active)
same,AC50,[3],19.2 µM (active)
same,outcome,[5],inactive
same,outcome,[6],inactive
same,outcome,[7],inactive
same,outcome,[8],inactive
same,outcome,[9],inactive
COC(=O)c1ccccc1CS(=O)(=O)NC(=O)Nc1nc(OC)cc(OC)n1,outcome,[1],inactive
same,outcome,[2],inactive
same,outcome,[3],inactive
same,outcome,[5],inactive
same,outcome,[6],inactive
same,outcome,[7],inactive
same,outcome,[8],inactive
same,outcome,[9],inactive
Cc1cc(C)nc(NC(=O)NS(=O)(=O)c2ccccc2C(=O)OC2COC2)n1,outcome,[1],inactive
same,outcome,[2],inactive
same,outcome,[3],inactive
same,outcome,[5],inactive
same,outcome,[6],inactive
same,outcome,[7],inactive
same,outcome,[8],inactive
same,outcome,[9],inactive
CCC(C)Nc1c([N+](=O)[O-])cc(C(C)(C)C)cc1[N+](=O)[O-] (centres undefined),AC50,[1],21 µM (active)
same,outcome,[2],inactive
same,AC50,[3],15.8 µM (active)
same,outcome,[5],inactive
same,outcome,[6],inactive
same,outcome,[7],inactive
same,outcome,[8],inactive
same,outcome,[9],inactive
CCOC1Oc2ccc(OS(C)(=O)=O)cc2C1(C)C (centres undefined),outcome,[1],inactive
same,AC50,[2],24 µM (active)
same,outcome,[3],inactive
same,outcome,[5],inactive
same,outcome,[6],inactive
same,AC50,[7],26.5 µM (active)
same,outcome,[8],inactive
same,outcome,[9],inactive
CCN(CC)C(=O)SCc1ccc(Cl)cc1,outcome,[1],inactive
same,outcome,[2],inactive
same,outcome,[3],inactive
same,outcome,[5],inactive
same,outcome,[6],inactive
same,outcome,[7],inactive
same,outcome,[8],inactive
same,outcome,[9],inactive
ClC1C(Cl)C(Cl)C(Cl)C(Cl)C1Cl (centres undefined),outcome,[1],inactive
same,outcome,[2],inactive
same,outcome,[3],inactive
same,outcome,[5],inactive
same,outcome,[6],inactive
same,outcome,[7],inactive
same,outcome,[8],inactive
same,outcome,[9],inactive
O=C(NC(=O)c1c(F)cccc1F)Nc1ccc(OC(F)(F)C(F)OC(F)(F)F)c(Cl)c1 (centres undefined),outcome,[1],inactive
same,AC50,[2],7.82 µM (active)
same,outcome,[3],inactive
same,AC50,[5],0.235 µM (active)
same,outcome,[6],inactive
same,outcome,[7],inactive
same,outcome,[8],inactive
same,outcome,[9],inactive
OCCOc1ccccc1,outcome,[1],inactive
same,outcome,[2],inactive
same,outcome,[3],inactive
same,outcome,[5],inactive
same,outcome,[6],inactive
same,outcome,[7],inactive
same,outcome,[8],inactive
same,outcome,[9],inactive
COC(=O)c1ccccc1S(=O)(=O)NC(=O)Nc1nc(C)nc(OC)n1,outcome,[1],inactive
same,outcome,[2],inactive
same,outcome,[3],inactive
same,outcome,[5],inactive
same,outcome,[6],inactive
same,outcome,[7],inactive
same,AC50,[8],0.173 µM (active)
same,outcome,[9],inactive
CCc1ccc(C(=O)NN(C(=O)c2cc(C)cc(C)c2)C(C)(C)C)cc1,outcome,[1],inactive
same,outcome,[2],inactive
same,outcome,[3],inactive
same,outcome,[5],inactive
same,outcome,[6],inactive
same,outcome,[7],inactive
same,outcome,[8],inactive
same,outcome,[9],inactive
O=C(O)C(F)(F)C(F)(F)C(F)(F)C(F)(F)C(F)(F)C(F)(F)C(F)(F)F,outcome,[1],inactive
same,outcome,[2],inactive
same,outcome,[3],inactive
same,outcome,[5],inactive
same,outcome,[6],inactive
same,outcome,[7],inactive
same,outcome,[8],inactive
same,outcome,[9],inactive
CN1CSC(=S)N(C)C1,outcome,[1],inactive
same,AC50,[2],20 µM (active)
same,AC50,[3],16.9 µM (active)
same,outcome,[5],inactive
same,outcome,[6],inactive
same,outcome,[7],inactive
same,outcome,[8],inactive
same,AC50,[9],16.4 µM (active)
Cc1[nH]c(=O)n(C(C)(C)C)c(=O)c1Cl,outcome,[1],inactive
same,outcome,[2],inactive
same,outcome,[3],inactive
same,outcome,[5],inactive
same,outcome,[6],inactive
same,outcome,[7],inactive
same,outcome,[8],inactive
same,outcome,[9],inactive
